Measurements from the supplement of paper PMC8728848.
Shown is part of a subset that was picked to be rich in the strongest signals.

Legend:
Test in all cases: glycan array binding signal (z-score within array); higher = stronger binding
Conditions in all cases: glycan notation: IUPAC condensed, linker removed
[1] = biological target: Gal(b1-4)GlcNAc(b1-2)[Gal(b1-4)GlcNAc(b1-4)]Man(a1-3)[GlcNAc(b1-4)][Gal(b1-4)GlcNAc(b1-2)Man(a1-6)]Man(b1-4)GlcNAc(b1-4)GlcNAc
Procedure, shortened: (§1)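 The Consortium for Functional Glycomics database supplied 3228 glycan arrays, of which those lacking an available protein sequence were dropped. The binding signal, a within-array Z-score, was averaged across arrays of the same protein sequence and across linkers. Negative scores can be read as non-binding.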

[2] = biological target: Gal(b1-4)GlcNAc(b1-2)[Gal(b1-4)GlcNAc(b1-6)]Man(a1-6)[Gal(b1-4)GlcNAc(b1-2)Man(a1-3)]Man(b1-4)GlcNAc(b1-4)[Fuc(a1-6)]GlcNAc
Procedure, shortened: as §1

[3] = biological target: Gal(b1-4)GlcNAc(b1-3)Gal(b1-4)GlcNAc(b1-2)[Gal(b1-4)GlcNAc(b1-3)Gal(b1-4)GlcNAc(b1-6)]Man(a1-6)[Gal(b1-4)GlcNAc(b1-3)Gal(b1-4)GlcNAc(b1-2)Man(a1-3)]Man(b1-4)GlcNAc(b1-4)GlcNAc
Procedure, shortened: as §1

[4] = biological target: Gal(b1-4)GlcNAc(b1-3)Gal(b1-4)GlcNAc(b1-3)Gal(b1-4)GlcNAc(b1-3)Gal(b1-4)GlcNAc(b1-2)Man(a1-3)[Gal(b1-4)GlcNAc(b1-3)Gal(b1-4)GlcNAc(b1-3)Gal(b1-4)GlcNAc(b1-3)Gal(b1-4)GlcNAc(b1-2)Man(a1-6)]Man(b1-4)GlcNAc(b1-4)GlcNAc
Procedure, shortened: as §1

[5] = biological target: Gal(b1-4)GlcNAc(b1-3)[Fuc(a1-3)GlcNAc(b1-6)]Gal(b1-4)Glc
Procedure, shortened: as §1

[6] = biological target: Gal(b1-4)GlcNAc(b1-6)Gal(b1-4)GlcNAc
Procedure, shortened: as §1

Gal3S6S(b1-4)GlcNAc = biological target: Gal3S6S(b1-4)GlcNAc
Procedure, shortened: as §1

Gal6S(b1-3)GlcNAc6S = biological target: Gal6S(b1-3)GlcNAc6S
Procedure, shortened: as §1

Gal6S(b1-4)Glc6S = biological target: Gal6S(b1-4)Glc6S
Procedure, shortened: as §1

Gal6S(b1-4)GlcNAc6S = biological target: Gal6S(b1-4)GlcNAc6S
Procedure, shortened: as §1

GalNAc(b1-3)Gal = biological target: GalNAc(b1-3)Gal
Procedure, shortened: as §1

GlcA(b1-6)Gal = biological target: GlcA(b1-6)Gal
Procedure, shortened: as §1

[7] = biological target: GlcNAc(a1-4)Gal(b1-3)GlcNAc
Procedure, shortened: as §1

[8] = biological target: GlcNAc(a1-4)Gal(b1-4)GlcNAc
Procedure, shortened: as §1

[9] = biological target: GlcNAc(a1-4)Gal(b1-4)GlcNAc(b1-3)Gal(b1-4)[Fuc(a1-3)]GlcNAc(b1-3)Gal(b1-4)[Fuc(a1-3)]GlcNAc
Procedure, shortened: as §1

[10] = biological target: GlcNAc(b1-2)[GlcNAc(b1-6)]Man(a1-6)[GlcNAc(b1-2)Man(a1-3)]Man(b1-4)GlcNAc(b1-4)GlcNAc
Procedure, shortened: as §1

GlcNAc(b1-3)Fuc = biological target: GlcNAc(b1-3)Fuc
Procedure, shortened: as §1

[11] = biological target: GlcNAc(b1-3)Gal(b1-4)GlcNAc(b1-3)GalNAc
Procedure, shortened: as §1

[12] = biological target: GlcNAc(b1-4)GlcNAc(b1-4)GlcNAc(b1-4)GlcNAc(b1-4)GlcNAc
Procedure, shortened: as §1

[13] = biological target: Neu5Ac(a2-3)Gal(b1-4)GlcNAc(b1-6)[Neu5Ac(a2-3)Gal(b1-3)]GalNAc
Procedure, shortened: as §1

[14] = biological target: Neu5Ac(a2-3)Gal(b1-4)GlcNAc6S
Procedure, shortened: as §1

[15] = biological target: Neu5Ac(a2-3)[GalNAc(b1-4)]Gal(b1-4)GlcNAc
Procedure, shortened: as §1

[16] = biological target: Neu5Ac(a2-6)Gal(b1-4)GlcNAc(b1-2)Man
Procedure, shortened: as §1

[17] = biological target: Neu5Ac(a2-6)Gal(b1-4)GlcNAc(b1-3)Gal(b1-3)GlcNAc
Procedure, shortened: as §1

[18] = biological target: Neu5Ac(a2-6)Gal(b1-4)GlcNAc(b1-3)Gal(b1-4)GlcNAc(b1-3)Gal(b1-4)GlcNAc(b1-2)Man(a1-3)[Neu5Ac(a2-6)Gal(b1-4)GlcNAc(b1-3)Gal(b1-4)GlcNAc(b1-3)Gal(b1-4)GlcNAc(b1-2)Man(a1-6)]GalNAc
Procedure, shortened: as §1

[19] = biological target: Neu5Ac(a2-6)GalNAc(b1-4)GlcNAc6S
Procedure, shortened: as §1

[20] = biological target: Neu5Ac(a2-8)Neu5Ac(a2-8)Neu5Ac(a2-3)Gal(b1-4)Glc
Procedure, shortened: as §1

B1: Epa3to1 (Candida glabrata) (protein)
chain: MGSSHHHHHHSSGLVPRGSHMKRELSSQNPFGYPIGCSPQDVAIIPGLTMELYSYPIVSGTPPNCYDASYVDPEYPRTGYLKRKMVGKSTGVTGNLNYKYSVEKACMVKYGNLPAGYNYNEPLTVSNFTMILYGYFKAQTTGLHTFFVNADDLLYINFGAGNAFDCCKREDSKTKLGEYVAYDIWHVDSSKNKVSLFLEKDLYYPIRMFFNNREYDSSLDLSFSVNGATDQISDFSGYLYSVPDQPDTCPAHIGYDTTCR
glycan array binding signal (z-score) [1]: 0.229
glycan array binding signal (z-score) [2]: 0.071
glycan array binding signal (z-score) [3]: 7.55
glycan array binding signal (z-score) [4]: -0.05
glycan array binding signal (z-score) [5]: 2.39
glycan array binding signal (z-score) [6]: 0.054
glycan array binding signal (z-score) (Gal3S6S(b1-4)GlcNAc): 0.487
glycan array binding signal (z-score) (Gal6S(b1-3)GlcNAc6S): 4.12
glycan array binding signal (z-score) (Gal6S(b1-4)Glc6S): 6.81
glycan array binding signal (z-score) (Gal6S(b1-4)GlcNAc6S): 9.56
glycan array binding signal (z-score) (GalNAc(b1-3)Gal): 0.105
glycan array binding signal (z-score) (GlcA(b1-6)Gal): 0.35
glycan array binding signal (z-score) [7]: -0.807
glycan array binding signal (z-score) [8]: -0.345
glycan array binding signal (z-score) [9]: -0.037
glycan array binding signal (z-score) [10]: -0.435
glycan array binding signal (z-score) (GlcNAc(b1-3)Fuc): -0.291
glycan array binding signal (z-score) [11]: 0.229
glycan array binding signal (z-score) [12]: 4.95
glycan array binding signal (z-score) [13]: -0.382
glycan array binding signal (z-score) [14]: -0.83
glycan array binding signal (z-score) [15]: -0.706
glycan array binding signal (z-score) [16]: -0.272
glycan array binding signal (z-score) [17]: 4.57
glycan array binding signal (z-score) [18]: 0.07
glycan array binding signal (z-score) [19]: -0.365
glycan array binding signal (z-score) [20]: 0.154
